# Results from PubChem BioAssay (EPA / NIEHS).
# Where “and” joins values, the source holds several entries; their conditions need not be identical. Equal entries are not always repeated. Inconclusive results are not listed. Where a structure was tested more than once in an assay, its records may differ in their call. Calls of active or inactive are those of the source. Rule for the calls: active = hit-call score of the fitted dose curve at least 0.9, where 1 is the maximum; inconclusive = response in the unintended direction; inactive = score below 0.9.
# Legend:
# [1] = target: human Adenosine A1 Receptor (AdoRA1), ADORA1 (gene 134) (UniProt P30542); experiment: NVS_GPCR_hAdoRA1: NovaScreen (NVS) G Protein-Coupled Receptor Assay for human Adenosine A1 Receptor (AdoRA1) (AID 2283254)
# How it was run: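 Radioligand competition binding on human cortical membranes, 1 h after compound addition; bound radioactivity read by filtration and scintillation counting. Loss of signal versus DMSO baseline scored as displacement; primary screen duplicate at 25 uM, actives retested in concentration series.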
# [2] = target: D(1A) dopamine receptor (Homo sapiens) (UniProt P21728); experiment: NVS_GPCR_hDRD1: NovaScreen (NVS) G Protein-Coupled Receptor Assay for human Dopamine Receptor D1 (DRD1) (AID 2283269)
# D(1A) dopamine receptor (Homo sapiens), sequence (P21728 whole entry, looked up): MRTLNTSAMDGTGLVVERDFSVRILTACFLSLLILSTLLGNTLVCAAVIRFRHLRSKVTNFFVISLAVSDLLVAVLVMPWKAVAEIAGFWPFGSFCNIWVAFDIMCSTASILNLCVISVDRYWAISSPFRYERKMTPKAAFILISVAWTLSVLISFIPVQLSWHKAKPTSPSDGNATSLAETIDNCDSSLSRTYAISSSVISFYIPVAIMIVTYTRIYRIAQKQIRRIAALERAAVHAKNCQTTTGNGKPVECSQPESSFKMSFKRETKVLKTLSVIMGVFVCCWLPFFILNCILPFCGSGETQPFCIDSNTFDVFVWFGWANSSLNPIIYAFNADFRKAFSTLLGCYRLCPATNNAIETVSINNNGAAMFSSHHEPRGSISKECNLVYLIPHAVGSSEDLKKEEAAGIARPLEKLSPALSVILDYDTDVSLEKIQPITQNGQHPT
# How it was run: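 Cell-free competition with radioligand, filter-trapped and scintillation-counted 1 h post-dose, using HEK293-derived human D1 preparation. Duplicate single-point testing at 25 uM first, then concentration series for actives; DMSO served as baseline, loss-of-signal scored.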
# [3] = target: rat Thyrotropin Releasing Hormone Receptor (TRH), Trhr (gene 25570) (UniProt Q01717); experiment: NVS_GPCR_rTRH: NovaScreen (NVS) G Protein-Coupled Receptor Assay for rat Thyrotropin Releasing Hormone Receptor (TRH) (AID 2283329);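 note: hit means lower bound tracer signal versus DMSO baseline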
# rat Thyrotropin Releasing Hormone Receptor (TRH), Trhr (gene 25570), sequence (Q01717 whole entry, looked up): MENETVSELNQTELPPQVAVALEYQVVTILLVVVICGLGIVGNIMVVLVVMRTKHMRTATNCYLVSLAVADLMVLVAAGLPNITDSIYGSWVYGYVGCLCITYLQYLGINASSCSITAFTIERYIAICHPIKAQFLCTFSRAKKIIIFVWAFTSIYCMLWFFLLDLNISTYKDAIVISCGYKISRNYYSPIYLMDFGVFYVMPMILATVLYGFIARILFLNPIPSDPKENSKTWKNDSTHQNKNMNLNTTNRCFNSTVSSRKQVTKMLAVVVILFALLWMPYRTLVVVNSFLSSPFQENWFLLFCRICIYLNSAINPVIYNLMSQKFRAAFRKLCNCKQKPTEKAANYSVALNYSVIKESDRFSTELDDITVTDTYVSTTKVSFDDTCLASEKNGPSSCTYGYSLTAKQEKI
# How it was run: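 Competitive radioligand binding on rat forebrain membrane preparations, with filtration and scintillation readout after 4 h. Primary testing in duplicate at 25 uM; actives confirmed in concentration-response. DMSO defined baseline.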
# [4] = target: Estrogen receptor (Homo sapiens) (UniProt P03372); experiment: OT_ER_ERaERa_1440: Odyssey Thera (OT) 24-hour HEK293T Protein-Complementation Assay for Estrogen Receptor-alpha/-alpha Homodimer (AID 2283349);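 note: hits raise fluorescence above DMSO for agonists and antagonists alike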
# Estrogen receptor (Homo sapiens), sequence (P03372 whole entry, looked up, the tested form may be a part): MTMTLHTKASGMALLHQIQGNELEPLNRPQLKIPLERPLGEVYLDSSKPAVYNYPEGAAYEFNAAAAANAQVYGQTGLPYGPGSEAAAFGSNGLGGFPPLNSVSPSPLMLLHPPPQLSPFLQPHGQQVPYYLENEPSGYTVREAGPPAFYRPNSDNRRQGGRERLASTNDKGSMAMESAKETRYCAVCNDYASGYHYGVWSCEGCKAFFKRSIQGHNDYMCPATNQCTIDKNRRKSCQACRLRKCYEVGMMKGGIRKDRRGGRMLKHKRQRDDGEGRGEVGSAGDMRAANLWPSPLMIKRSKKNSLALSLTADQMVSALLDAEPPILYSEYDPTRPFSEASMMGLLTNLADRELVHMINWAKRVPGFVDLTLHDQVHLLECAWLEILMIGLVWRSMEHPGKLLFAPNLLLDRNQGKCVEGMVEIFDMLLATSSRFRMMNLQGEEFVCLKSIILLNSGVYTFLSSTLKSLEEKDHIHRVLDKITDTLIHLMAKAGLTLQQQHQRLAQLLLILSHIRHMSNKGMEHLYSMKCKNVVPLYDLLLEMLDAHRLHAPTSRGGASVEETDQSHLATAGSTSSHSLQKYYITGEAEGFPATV
# How it was run: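 HEK293T cells stably expressing the human ER alpha ligand-binding domain (aa 310-547) as a homodimer PCA were dosed for 24 hours. Fluorescence intensity was read by laser scanning cytometry, and gain of signal was fitted relative to DMSO vehicle.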
# [5] = target: Estrogen receptor (Homo sapiens) (UniProt P03372); experiment: OT_ER_ERaERa_0480: Odyssey Thera (OT) 8-hour HEK293T Protein-Complementation Assay for Estrogen Receptor-alpha/-alpha Homodimer (AID 2283351);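 note: rise in fluorescence from reassembled reporter fragments on ERα LBD homodimer in nucleus or whole cell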
# How it was run: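 HEK293T, stable ERα LBD (aa 310-547) PCA homodimer; 8 h compound exposure; fluorescence intensity, laser scanning cytometer; positive fitting direction, DMSO baseline.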
# [6] = target: human Adenosine A2a Receptor (AdoRA2a), ADORA2A (gene 135) (UniProt P29274); experiment: NVS_GPCR_hAdoRA2a: NovaScreen (NVS) G Protein-Coupled Receptor Assay for human Adenosine A2a Receptor (AdoRA2a) (AID 2283256)
# human Adenosine A2a Receptor (AdoRA2a), ADORA2A (gene 135), sequence (P29274 whole entry, looked up): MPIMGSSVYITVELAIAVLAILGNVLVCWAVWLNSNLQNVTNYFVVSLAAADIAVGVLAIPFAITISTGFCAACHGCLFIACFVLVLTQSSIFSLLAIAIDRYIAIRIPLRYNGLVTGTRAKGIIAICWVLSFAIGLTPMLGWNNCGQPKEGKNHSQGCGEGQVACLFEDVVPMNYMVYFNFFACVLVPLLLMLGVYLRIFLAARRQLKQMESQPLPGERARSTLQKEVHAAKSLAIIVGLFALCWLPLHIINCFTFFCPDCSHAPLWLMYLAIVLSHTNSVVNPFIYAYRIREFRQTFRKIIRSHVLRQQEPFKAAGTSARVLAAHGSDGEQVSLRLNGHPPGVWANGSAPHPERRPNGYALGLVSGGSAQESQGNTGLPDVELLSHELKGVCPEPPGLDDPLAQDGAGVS
# How it was run: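 Radioligand displacement on HEK293-derived membrane protein, cell-free; filter-based scintillation counting 1.5 hours after dosing, loss of signal vs DMSO. Single-point duplicate screen at 25 uM, actives retested in concentration series.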
# [7] = target: human Thromboxane A2 Receptor (TXA2), TBXA2R (gene 6915) (UniProt P21731); experiment: NVS_GPCR_hTXA2: NovaScreen (NVS) G Protein-Coupled Receptor Assay for human Thromboxane A2 Receptor (TXA2) (AID 2283282);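 note: actives reduce bound radioligand signal relative to DMSO baseline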
# human Thromboxane A2 Receptor (TXA2), TBXA2R (gene 6915), sequence (P21731 whole entry, looked up): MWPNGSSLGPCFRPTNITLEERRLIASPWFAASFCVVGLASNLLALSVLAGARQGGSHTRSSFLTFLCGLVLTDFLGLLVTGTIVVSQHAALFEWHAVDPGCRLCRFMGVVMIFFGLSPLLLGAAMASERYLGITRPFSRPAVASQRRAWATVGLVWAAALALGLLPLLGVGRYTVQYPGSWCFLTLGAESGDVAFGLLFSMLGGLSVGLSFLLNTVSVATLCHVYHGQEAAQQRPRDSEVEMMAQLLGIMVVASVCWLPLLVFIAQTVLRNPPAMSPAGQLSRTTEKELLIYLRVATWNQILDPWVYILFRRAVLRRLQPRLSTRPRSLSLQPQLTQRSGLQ
# How it was run: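 Biochem binding, human platelets, cell-free; competitive radioligand displacement; 1 h; filter radiodetection. 25 uM duplicate primary, conc. series secondary; DMSO neg. ctrl.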
# [8] = target: Sodium channel protein type 1 subunit alpha (Rattus norvegicus) (UniProt P04774); experiment: NVS_IC_rNaCh_site2: NovaScreen (NVS) Ion Channel Assay for rat Sodium Channel, Site 2 (NaCh) (AID 2283322);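 note: hit means loss of radioligand binding signal relative to DMSO so AC50 marks displacement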
# How it was run: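 Membranes: rat forebrain. Format: competitive radioligand displacement, filter separation, scintillation readout, 1 h exposure. Primary screen in duplicate at 25 uM; actives retested in concentration series.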
# [9] = target: chimpanzee Androgen Receptor (AR), AR (gene 747460) (UniProt O97775); experiment: NVS_NR_cAR: NovaScreen (NVS) Nuclear Receptor Binding Assay for chimpanzee Androgen Receptor (AR) (AID 2283346);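 note: radioligand displacement from AR measured by scintillation counting in a cell-free assay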
# chimpanzee Androgen Receptor (AR), AR (gene 747460), sequence (O97775 whole entry, looked up): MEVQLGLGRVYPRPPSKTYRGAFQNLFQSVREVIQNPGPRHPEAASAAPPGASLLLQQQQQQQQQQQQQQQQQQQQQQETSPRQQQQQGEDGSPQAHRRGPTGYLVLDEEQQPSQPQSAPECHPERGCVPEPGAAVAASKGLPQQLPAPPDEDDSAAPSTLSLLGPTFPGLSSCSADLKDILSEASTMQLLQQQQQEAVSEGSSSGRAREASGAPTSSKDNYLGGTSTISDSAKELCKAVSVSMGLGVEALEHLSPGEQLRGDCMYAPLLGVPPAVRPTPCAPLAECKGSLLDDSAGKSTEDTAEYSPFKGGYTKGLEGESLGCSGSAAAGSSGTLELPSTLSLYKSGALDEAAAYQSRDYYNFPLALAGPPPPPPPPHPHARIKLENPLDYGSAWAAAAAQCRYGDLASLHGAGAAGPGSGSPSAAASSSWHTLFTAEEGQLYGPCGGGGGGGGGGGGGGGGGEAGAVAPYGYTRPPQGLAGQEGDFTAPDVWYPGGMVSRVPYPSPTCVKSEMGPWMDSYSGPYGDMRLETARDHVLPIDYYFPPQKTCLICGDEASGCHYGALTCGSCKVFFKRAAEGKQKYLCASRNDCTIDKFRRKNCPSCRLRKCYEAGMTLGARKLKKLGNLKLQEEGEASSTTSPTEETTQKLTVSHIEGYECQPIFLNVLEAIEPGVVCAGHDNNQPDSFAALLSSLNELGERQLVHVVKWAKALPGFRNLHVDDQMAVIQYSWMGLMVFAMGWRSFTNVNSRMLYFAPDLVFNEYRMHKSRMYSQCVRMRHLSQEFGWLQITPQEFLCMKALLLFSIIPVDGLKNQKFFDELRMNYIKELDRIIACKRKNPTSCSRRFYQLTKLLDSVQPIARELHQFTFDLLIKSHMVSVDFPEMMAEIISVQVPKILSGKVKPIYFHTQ
# How it was run: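 Radioligand binding to chimpanzee AR expressed in Sf9/Sf21 cells, cell-free, measured 72 h after dosing by lysate-based scintillation counting. Loss of signal vs DMSO; initial duplicate screen at 25 uM, actives retested in concentration series.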
# [10] = target: Estrogen receptor (Homo sapiens) + Estrogen receptor beta (Homo sapiens) (UniProt P03372+Q92731); experiment: OT_ER_ERaERb_0480: Odyssey Thera (OT) 8-hour HEK293T Protein-Complementation Assay for Estrogen Receptor-alpha/-beta Heterodimer (AID 2283352)
# Estrogen receptor (Homo sapiens) + Estrogen receptor beta (Homo sapiens), sequence (P03372 whole entry, looked up, the tested form may be a part): as the sequence (P03372 whole entry, looked up, the tested form may be a part) above
# Estrogen receptor (Homo sapiens) + Estrogen receptor beta (Homo sapiens), sequence (Q92731 whole entry, looked up, the tested form may be a part): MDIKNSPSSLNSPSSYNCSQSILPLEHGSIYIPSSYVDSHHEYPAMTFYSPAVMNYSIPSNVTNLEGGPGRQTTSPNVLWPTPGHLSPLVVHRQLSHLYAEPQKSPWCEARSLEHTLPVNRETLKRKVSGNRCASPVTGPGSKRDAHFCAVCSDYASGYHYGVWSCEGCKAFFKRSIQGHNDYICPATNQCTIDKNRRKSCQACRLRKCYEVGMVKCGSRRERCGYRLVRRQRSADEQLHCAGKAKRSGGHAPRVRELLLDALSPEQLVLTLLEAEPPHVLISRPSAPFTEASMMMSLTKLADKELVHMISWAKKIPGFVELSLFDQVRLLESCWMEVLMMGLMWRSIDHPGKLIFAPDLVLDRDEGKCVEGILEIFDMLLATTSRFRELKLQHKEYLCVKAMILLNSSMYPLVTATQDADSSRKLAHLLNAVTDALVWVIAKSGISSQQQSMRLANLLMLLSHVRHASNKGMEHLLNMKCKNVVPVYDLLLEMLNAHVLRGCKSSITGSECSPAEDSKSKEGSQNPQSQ
# How it was run: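 Increase in mean fluorescence intensity, measured by laser scanning plate cytometry, reported ER-alpha/ER-beta LBD complementation in HEK293T cells after 8 h chemical exposure. DMSO served as baseline; basal signal is low, punctate and cytoplasmic.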
# [11] = target: Muscarinic acetylcholine receptor M2 (Homo sapiens) (UniProt P08172); experiment: NVS_GPCR_hM2: NovaScreen (NVS) G Protein-Coupled Receptor Assay for human Muscarinic, M2 Receptor (AID 2283273)
# How it was run: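 Radioligand displacement on human M2 receptor membranes from CHO cells, 1 h incubation, filtration with scintillation counting. Primary screen in duplicate at 25 uM; actives retested in concentration series; loss of signal fitted versus DMSO.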
# [12] = target: Estrogen receptor (Homo sapiens) (UniProt P03372); experiment: NVS_NR_hER: NovaScreen (NVS) Nuclear Receptor Binding Assay for human Estrogen Receptor (ER) (AID 2283348)
# How it was run: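 Radioligand competitive displacement binding to estrogen receptor from MCF7 extract, cell-free; 18 h after dosing, scintillation read-out. Primary screen in duplicate at 25 uM; actives followed up in concentration series; loss of signal vs DMSO.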
# [13] = target: sheep Cyclooxygenase-1 (Cox1), PTGS1 (gene 443551) (UniProt P05979); experiment: NVS_ENZ_oCOX1: NovaScreen (NVS) Enzymatic Assay for sheep Cyclooxygenase-1 (Cox1) (AID 2283239);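 note: actives reduce cyclooxygenase activity so potencies are for inhibitors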
# How it was run: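 Native ovine seminal vesicle protein serves as enzyme source in this biochemical assay. Colorimetric signal is recorded 0.66 h after chemical addition, and decreases versus the DMSO control define activity.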
# [14] = target: rat Peripheral-type Benzodiazepine Receptor (PBR), Tspo (gene 24230) (UniProt P16257); experiment: NVS_MP_rPBR: NovaScreen (NVS) Membrane Protein Assay for rat Peripheral-type Benzodiazepine Receptor (PBR) (AID 2283335)
# rat Peripheral-type Benzodiazepine Receptor (PBR), Tspo (gene 24230), sequence (P16257 whole entry, looked up): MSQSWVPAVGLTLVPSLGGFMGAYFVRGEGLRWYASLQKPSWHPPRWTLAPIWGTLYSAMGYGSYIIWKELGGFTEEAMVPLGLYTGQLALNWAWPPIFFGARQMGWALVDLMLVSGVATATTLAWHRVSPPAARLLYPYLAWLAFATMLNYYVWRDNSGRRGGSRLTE
# How it was run: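 Rat kidney membranes; radioligand binding with displacement, filter-based scintillation counting, 1 h incubation. Primary screen in duplicate at 25 uM, actives followed in concentration series; loss of binding vs DMSO.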
# [15] = target: human Opioid Receptor Mu (Opiate Mu), OPRM1 (gene 4988) (UniProt P35372); experiment: NVS_GPCR_hOpiate_mu: NovaScreen (NVS) G Protein-Coupled Receptor Assay for human Opioid Receptor Mu (Opiate Mu) (AID 2283290);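 note: hits lower bound tracer signal versus DMSO meaning displacement of the ligand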
# human Opioid Receptor Mu (Opiate Mu), OPRM1 (gene 4988), sequence (P35372 whole entry, looked up): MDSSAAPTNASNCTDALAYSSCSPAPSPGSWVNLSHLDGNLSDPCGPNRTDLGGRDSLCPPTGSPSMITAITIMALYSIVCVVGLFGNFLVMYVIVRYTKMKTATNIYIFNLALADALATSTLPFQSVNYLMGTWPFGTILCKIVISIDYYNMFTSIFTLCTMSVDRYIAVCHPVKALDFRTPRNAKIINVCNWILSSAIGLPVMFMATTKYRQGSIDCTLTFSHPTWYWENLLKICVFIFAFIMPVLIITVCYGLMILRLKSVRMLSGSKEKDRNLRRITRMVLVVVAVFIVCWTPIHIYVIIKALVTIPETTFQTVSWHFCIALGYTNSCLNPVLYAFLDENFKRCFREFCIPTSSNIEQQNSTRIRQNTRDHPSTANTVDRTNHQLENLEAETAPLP
# How it was run: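 Primary screen in duplicate at 25 uM, with actives followed in concentration series. CHO-derived receptor membranes, cell-free; bound radioligand read by scintillation counting after filtration at 2.5 h, decrease scored against DMSO.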
# [16] = target: bovine Estrogen Receptor (ER), ESR1 (gene 407238) (UniProt P49884); experiment: NVS_NR_bER: NovaScreen (NVS) Nuclear Receptor Binding Assay for bovine Estrogen Receptor (ER) (AID 2283345);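 note: actives lower the bound radioligand count which means they displace the ER ligand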
# How it was run: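 Displacement of a radioligand from estrogen receptor in bovine uterine membrane preparations; scintillation signal taken at 18 hours, DMSO as baseline. Single-concentration duplicates (25 uM) preceded concentration-response follow-up of actives.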
# [17] = target: human Neurokinin, NK2 Receptor, TACR2 (gene 6865) (UniProt P21452); experiment: NVS_GPCR_hNK2: NovaScreen (NVS) G Protein-Coupled Receptor Assay for human Neurokinin, NK2 Receptor (AID 2283278);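 note: actives reduce bound radioligand signal relative to DMSO baseline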
# How it was run: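 Cell-free radioligand binding using receptor protein extracted from CHO cells; readings taken 4 hours after chemical dosing by filter-based scintillation counting. Primary screen ran single concentration (25 uM) in duplicate; actives followed up in concentration series, loss-of-signal versus DMSO baseline.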
structure (smiles),measurement,setting,value
Cn1c(=O)[nH]c2ncn(C)c2c1=O,AC50,[1],25 µM (active)
C=CC(=O)OCC(Br)CBr (stereo not drawn),outcome,[2],inactive
CCCCCCCC/C=C\CCCCCCCC(=O)OCCO,outcome,[3],inactive
same,outcome,[4],inactive
same,outcome,[5],inactive
O=c1c2ccccc2oc2ccccc12,outcome,[6],inactive
CCCCCCCCc1ccc(Nc2ccc(CCCCCCCC)cc2)cc1,outcome,[7],inactive
COCc1c(C(C)C)nc(C(C)C)c(/C=C/[C@@H](O)C[C@@H](O)CC(=O)O)c1-c1ccc(F)cc1,outcome,[6],inactive
same,AC50,[8],1.81 µM (active)
COC(=O)c1c(C)cc(O)c(C)c1O,outcome,[3],inactive
same,AC50,[9],13.6 µM (active)
same,outcome,[4],inactive
same,outcome,[5],inactive
same,AC50,[10],50.4 µM (active)
CC(C)c1ccc(C=O)cc1,outcome,[6],inactive
same,outcome,[11],inactive
CC(C)C1=CC2=CC[C@@H]3[C@](C)(CCC[C@@]3(C)C(=O)O)[C@H]2CC1,outcome,[3],inactive
same,outcome,[12],inactive
same,AC50,[4],12 µM (active)
same,outcome,[5],inactive
CCCCCCCCCCOS(=O)(=O)O,outcome,[3],inactive
same,outcome,[4],inactive
same,outcome,[5],inactive
CCN(CCC#N)c1ccc(N=Nc2c(Cl)cc([N+](=O)[O-])cc2Cl)cc1,outcome,[3],inactive
same,AC50,[9],16.1 µM (active)
same,outcome,[4],inactive
same,outcome,[5],inactive
CCOC(=O)[C@H](C)O,outcome,[8],inactive
C1=CCCC1,outcome,[6],inactive
same,outcome,[2],inactive
CCOc1nc(F)cc2nc(S(=O)(=O)Nc3c(Cl)cccc3C(=O)OC)nn12,AC50,[2],25 µM (active)
C/C=C\C/C=C/CCCCCCCCOC(C)=O,AC50,[13],25 µM (active)
same,AC50,[14],17.2 µM (active)
same,outcome,[12],inactive
CCCCC/C=C\C/C=C\CCCCCCCC(=O)OC,AC50,[2],45.1 µM (active)
same,AC50,[7],25 µM (active)
same,AC50,[15],16.9 µM (active)
same,AC50,[14],9.68 µM (active) and 8.87 µM (active)
same,outcome,[16],inactive
same,AC50,[9],4.2 µM (active) and 11.5 µM (active)
same,AC50,[12],6.14 µM (active)
same,outcome,[12],inactive
same,outcome,[4],inactive
same,outcome,[5],inactive
same,outcome,[10],inactive
CCCCCCCCCCCCCCCC[N+](C)(C)CC,AC50,[6],44.2 µM (active)
same,AC50,[2],1.95 µM (active)
same,AC50,[11],0.395 µM (active)
same,AC50,[17],1.78 µM (active)
same,AC50,[15],2.05 µM (active)
same,outcome,[8],inactive
same,outcome,[12],inactive
COC(=O)C1=C(C)NC(C)=C(C(=O)OCC(C)C)C1c1ccccc1[N+](=O)[O-] (stereo not drawn),outcome,[12],inactive
CCC(Cc1ccccc1)(C(=O)c1ccc(N2CCOCC2)cc1)N(C)C (stereo not drawn),outcome,[12],inactive
CCCCOCCOC(=O)COc1nc(Cl)c(Cl)cc1Cl,outcome,[4],inactive
same,outcome,[5],inactive
CCCCCCCC/C=C\CCCCCCCC(=O)O,outcome,[4],inactive
same,outcome,[5],inactive
